Data on 26 compounds can be found in PubChem BioAssay AID493035 (The Scripps Research Institute Molecular Screening Center, 2011).

The inhibition is the relative decrease from the control value, in per cent.

Among all 2,000 compounds or so, about 45 (2%) were called active. The sample holds actives, similar compounds and a random draw of the others, so the mix is not that of the screen. Values without a mark were called inactive.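 The calls were made as follows: active = inhibition above the mean of all tested compounds plus 3 SD (cut at about 49% in these data); inactive = the rest.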

Chain of Perilipin-5 (Homo sapiens) + 1-acylglycerol-3-phosphate O-acyltransferase ABHD5 (Homo sapiens) (Q00G26 whole entry, looked up): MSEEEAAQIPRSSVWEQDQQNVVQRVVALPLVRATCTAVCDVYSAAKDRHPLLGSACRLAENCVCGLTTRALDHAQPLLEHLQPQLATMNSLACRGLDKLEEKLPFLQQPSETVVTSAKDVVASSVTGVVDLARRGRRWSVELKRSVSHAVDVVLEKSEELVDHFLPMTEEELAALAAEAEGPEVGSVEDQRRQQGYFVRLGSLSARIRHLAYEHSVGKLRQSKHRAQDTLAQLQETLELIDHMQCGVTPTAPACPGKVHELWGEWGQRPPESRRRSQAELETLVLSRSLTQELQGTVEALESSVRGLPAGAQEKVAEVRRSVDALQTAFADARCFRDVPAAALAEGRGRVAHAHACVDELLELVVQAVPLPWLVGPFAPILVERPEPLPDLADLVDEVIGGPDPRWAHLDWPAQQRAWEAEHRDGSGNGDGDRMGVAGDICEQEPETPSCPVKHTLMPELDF
Chain of Perilipin-5 (Homo sapiens) + 1-acylglycerol-3-phosphate O-acyltransferase ABHD5 (Homo sapiens) (Q8WTS1 whole entry, looked up): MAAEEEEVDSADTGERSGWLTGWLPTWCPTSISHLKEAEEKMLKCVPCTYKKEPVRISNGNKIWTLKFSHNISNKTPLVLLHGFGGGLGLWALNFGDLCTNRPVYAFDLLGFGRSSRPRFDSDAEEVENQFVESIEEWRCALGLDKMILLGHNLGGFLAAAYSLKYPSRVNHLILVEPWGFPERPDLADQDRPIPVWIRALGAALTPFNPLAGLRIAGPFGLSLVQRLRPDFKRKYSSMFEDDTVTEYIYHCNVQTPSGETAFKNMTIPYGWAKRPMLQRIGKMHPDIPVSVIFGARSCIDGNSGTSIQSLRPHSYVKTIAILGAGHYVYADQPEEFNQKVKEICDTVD

This assay addresses Perilipin-5 (Homo sapiens) + 1-acylglycerol-3-phosphate O-acyltransferase ABHD5 (Homo sapiens) (UniProt Q00G26+Q8WTS1). Nature of the assay: ABHD5-PLIN5 interaction inhibitors, pilot screen, cell lysate, split luciferase complementation, luminescence, NIH validation set (AID 493035).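 As to inhibition: 0% = DMSO only wells while the 100% control is not stated.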 The settings on record: split G. princeps luciferase complementation, lysates, 4 h; at 7.9 µM, stronger effect = higher value.
`C/C(=N\NC(=O)c1ccccc1[N+](=O)[O-])c1ccc(Br)s1`: the inhibition was -7.54%. Turning to `CCc1oc2ccccc2c1C(=O)c1cc(Br)c(O)c(Br)c1`, the inhibition was 50.7% (active).

On to `COC(=O)c1ccc(C(=O)OC)c(NC(=O)C(C)C)c1`, for which the inhibition was -13.5%. `C/C(=N\NC(=O)C1(C)CC1(Br)Br)c1ccc([N+](=O)[O-])cc1` (stereo unspecified): the inhibition is -8.2%.

For `COc1cc(/C=C/C(=O)CC(=O)/C=C/c2ccc(O)c(OC)c2)ccc1O`, the inhibition is 47.6%. The same measure for `NC(=O)c1c(-c2ccccc2)oc2ccc(O)cc12`: -5.91%. For the compound `COC(=O)C1=C(C)NC(C)=C(C(=O)OC)C1c1ccccc1[N+](=O)[O-]`, the inhibition result was “active”.

Regarding `Cc1nnc(SCC(=O)N2CCCC(C(=O)c3ccc(Cl)cc3)C2)o1` (stereo unspecified), the inhibition was 0.98%. The result for `Cc1ccc2c(CC(=O)O)coc2c1` reads -6.46%. The result for `COc1ccc(C(=O)/C=C/c2cc(C(=O)O)cc3c2OCOC3)c(O)c1` reads 70.3% (active); that for `COc1ccccc1-c1c(C(F)(F)F)oc2cc(OC(=O)c3ccc([N+](=O)[O-])cc3)ccc2c1=O`, 29.5%; that for `CCSC(SCC)[C@H](O)[C@@H](O)[C@H](O)[C@H](O)CO`, -2.61%. The same measure for `S=C(NCc1ccccc1)NCc1cccc(CNC(=S)NCc2ccccc2)c1`: 10.2%; for `CCCCNC(=O)NS(=O)(=O)c1ccc(C)cc1`: -4.64%.

For `CSCCC(NC(=O)/C(=C/c1ccc2c(c1)OCO2)NC(=O)c1cccc([N+](=O)[O-])c1)C(=O)O` (stereo unspecified), the inhibition was 5.37%. The same measure for `CCc1ccc(/C=C2\Oc3cc(OC(=O)N4CCOCC4)ccc3C2=O)cc1`: 17.7%. Consider `CC(C)C[C@H](NC(=O)NC(C)C)C(=O)O`, for which the inhibition is -0.17%. The result for `CC(=O)Nc1ccc2[nH]c(C)c(CC=C(Cl)Cl)c(=O)c2c1` reads -10.7%.

Take `CCOC(=O)c1c(C)oc2cc(Br)c(OC(C)C(=O)OCC)cc12` (stereo unspecified): the inhibition is -0.05%. Turning to `C=CCC1(O)C(=O)N2C(=C1C(=O)N1CCOCC1)c1ccccc1CC2(C)C` (stereo unspecified), the inhibition was 0.31%. In the case of `COc1ccc(-c2c3c(=O)n(C)c(=O)n(C)c3cn2C2CCCCC2)cc1`, the inhibition is 7.04%. The same measure for `O=C(/C=C/c1ccc(Cl)cc1)NCCc1ccccc1`: 1.1%. The result for `N#C/C(C(N)=O)=c1/ccc2c(c1)N1C3=C(CCCC3)CC3CCCCC31N=2` (stereo unspecified) reads 25.4%. Take `O=C(c1ccco1)N(CCC(c1ccccc1)c1ccco1)Cc1ccco1` (stereo unspecified): the inhibition is 58.6% (active). The same measure for `O=c1nc2sc3ccccc3n2c(=O)n1-c1ccc(Cl)cc1`: 5.72%; for `Cc1oc2c(C)c3oc(=O)c4c(c3cc2c1C)CCCC4`: 1.69%.
